Compounds with a hit are over-represented: about 5.7% of the library has one in this group of screens.
DAX1 inh-1: DAX1 (NR0B1) inhibition, primary screen; AID 652010; hit rate 1.1% among 370,000; HEK293T StAR-luciferase reporter, SF-1/DAX-1 repression relief; inhibition, % at 6.8 µM;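 active = inhibition above the mean over all tested compounds plus 3 SD, cut at about 3.6% in these data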;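 also: 0% = DAX-1 cells with DMSO and 100% = cells lacking DAX-1 with DMSO; higher inhibition means more luminescence from relief of DAX-1 repression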
hcDAF-12 act: activates DAF-12 receptor from parasite H. contortus. HEK293 hcDAF-12 lit1-tk-luc reporter, luminescence; 0% DMSO, 100% Δ7-dafachronic acid. activation, % at 6.8 µM. hit rate 1.4% among 370,000. AID 652067;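 active = activation above the mean of all tested compounds plus 3 SD, cut at about 5.5% in these data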;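 also: 100% = response to 3 µM Δ7-dafachronic acid high control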
AHR act: activators of human aryl hydrocarbon receptor; P35869; AHR-responsive luciferase reporter cells, luminescence; activation, % at 5 µM; hit rate 2.5% among 320,000; AID 2796; in the data active = activation above about 47%;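 also: 0% = vehicle wells and 100% = reference agonist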
hgDAF-12 ag: activates the H. glycines DAF-12 receptor ligand-binding domain; HEK293 GAL4-hgDAF12 UAS-luciferase reporter, agonist luminescence; normalized to butyrate control; hit rate 1.8% among 370,000; activation, % at 6.8 µM; AID 687014;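 active = activation above a cutoff set at the mean of all screened compounds plus 3 SD, cut at about 10% in these data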;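 also: 0% = DMSO wells and 100% = sodium butyrate wells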
DAX1 inh-2: NR0B1 (DAX1) inhibition. P51843. HEK293 Gal4-DAX1 luciferase reporter, luminescence. inhibition, % at 6.75 µM. hit rate 0.99% among 340,000. AID 504766;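 active = inhibition above the mean over all tested compounds plus 3 SD, cut at about 4.2% in these data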;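 also: 0% = DAX1-transfected cells with DMSO and 100% = empty-vector control cells with DMSO; inhibition shows as a rise in luminescence from relieved DAX1 repression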
Target sequence (P51843 207-470 limits assumed): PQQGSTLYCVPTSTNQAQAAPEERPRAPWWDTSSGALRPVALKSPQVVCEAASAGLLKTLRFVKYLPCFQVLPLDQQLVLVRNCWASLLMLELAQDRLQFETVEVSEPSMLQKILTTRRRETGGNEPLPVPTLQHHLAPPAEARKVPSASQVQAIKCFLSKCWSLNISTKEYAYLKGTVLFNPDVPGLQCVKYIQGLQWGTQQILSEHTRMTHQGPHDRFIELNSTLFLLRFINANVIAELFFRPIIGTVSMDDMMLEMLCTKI
ssDAF-12 act: S. stercoralis DAF-12 activation, primary screen | hit rate 1% among 370,000 | HEK293 ssDAF-12/GRIP1 lit1-tk-luc reporter, luminescence; % of 3 µM dafachronic acid response | activation, % at 6.8 µM;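 active = activation above the mean over all tested compounds plus 3 SD, cut at about 0.9% in these data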;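 also: 0% = DMSO-only wells and 100% = 3 µM delta7-dafachronic acid wells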
Active calls of the source: *; x = no result given.

SMILES	DAX1 inh-1	hcDAF-12 act	AHR act	hgDAF-12 ag	DAX1 inh-2	ssDAF-12 act
N=c1oc2ccc(Cl)cc2cc1C(=O)Nc1ccc(F)cc1	0.6	3.7	43.6	4.8	5.5*	-0.4
Cc1ccccc1NC(=O)c1ccc(OCC(=O)Nc2ccccc2F)cc1	-0.6	-2.1	-1.0	-1.4	0.2	-2.1
O=C(Nc1ccc(F)cc1)OC1CC2CC1[C@H]1CCCCN1[C@H]2Cc1ccccc1 (some centres undefined)	0.0	3.2	x	2.2	x	-0.3
Cc1cc(S(=O)(=O)NCCCN2CCOCC2)c(Cl)cc1Cl	0.2	1.1	2.2	-1.0	2.4	-1.6
CCOc1ccc2[nH]cc(C(=O)NCc3ccc(F)cc3)c(=O)c2c1	-0.4	-2.8	x	-4.4	-1.5	-1.6
Cc1cc(NC(=O)c2cc(-c3ccc(C)c(C)c3)nc3ccccc23)no1	0.3	1.9	58.2*	-0.6	2.2	-1.1
COc1cccc(CN(C(=O)/C=C/c2ccc(Cl)cc2)C2CCS(=O)(=O)C2)c1 (centres undefined)	0.2	-0.3	-0.4	-2.1	-0.1	-1.6
CCOc1ccc(-c2cn(-c3ccccc3OC)c(=S)[nH]2)cc1	-0.8	0.0	21.9	1.3	-0.1	-1.1
O=C(Cn1cnc2ccccc2c1=O)c1cccs1	0.0	1.1	13.1	-0.7	-1.4	-1.5
Cn1c(COc2ccccc2)nnc1SCC(=O)NNC(=O)C1CCCCC1	-0.6	0.5	5.3	0.2	0.0	-1.2
O=C(NCCc1ccccc1)c1ccc(NS(=O)(=O)c2ccc3[nH]c(=O)[nH]c3c2)cc1	3.8*	0.0	3.0	6.1	1.6	-0.7
CC(C)/C=C1\CCc2c([nH]c3ccccc23)C1=O	-1.0	-0.9	56.7*	8.2	-0.4	-1.4
COC(=O)Cn1c(CCC(=O)O)ccc1-c1ccccc1	0.6	-2.1	-0.6	-0.4	5.2*	-1.1
CCOC(=O)c1sc(=NC(=O)c2cccc(OC)c2)n(C)c1C	1.2	-0.6	0.6	8.4	0.3	-1.2
Cc1nc(NC(=O)CSc2nnnn2Cc2ccccc2)sc1C	-0.4	0.6	65.1*	1.3	-0.3	-0.7
COc1cccc(Nc2nc3ccccc3nc2-n2nc(C)cc2C)c1	-0.2	0.3	5.8	1.0	-0.4	-0.7
Cc1ccc(-c2cc(C(=O)NCc3ccccn3)c3ccccc3n2)cc1C	-0.1	0.5	56.0*	5.4	-2.3	-0.6
O=C1Cc2cc(NS(=O)(=O)c3ccc([N+](=O)[O-])cc3)cc3c2N1CCC3	-0.7	-1.2	4.6	0.6	-1.7	-1.3
COCc1cc(N2CCNC[C@H]2C)ccc1N1C[C@@H](C)O[C@@H](C)C1	1.1	0.8	x	-2.9	x	-0.1
CCCC(=O)NCCc1nc2cc([N+](=O)[O-])ccc2n1C	-0.1	0.9	-3.0	-3.1	-0.3	-0.8
Cn1c(SCC(=O)Nc2cccc(S(=O)(=O)NC3=NCCCCC3)c2)nnc1-c1ccncc1	0.3	-0.7	0.8	-1.3	1.2	-1.7
c1ccc(-c2cnc(-c3ccccc3)nc2)cc1	2.3	4.8	5.0	10.6*	1.9	0.7
CSc1nnc(C)c(/C=C/Nc2ccc(Cl)cc2)n1	-0.4	1.1	49.8*	-1.2	2.6	-1.1
CSCCC(NC(=O)c1ccc(Cl)cc1)C(=O)OCC(C)=O (centres undefined)	0.7	0.9	0.0	-0.1	5.6*	-1.9
CC(C)CNC(=S)N1CCC(C(=O)c2ccc3c(c2)OCCO3)CC1	-1.4	-1.2	-2.5	-2.8	1.7	-1.6
SMILES	DAX1 inh-1	hcDAF-12 act	AHR act	hgDAF-12 ag	DAX1 inh-2	ssDAF-12 act
Cc1csc(NC(=O)/C=C/c2ccc3c(c2)OCO3)n1	4.6*	3.8	-6.3	15.1*	-1.8	1.1*
CCCCn1c(N)c(N(CCOC)C(=O)CSc2ccccc2C)c(=O)[nH]c1=O	0.0	-0.5	-0.1	3.2	5.3*	-0.2
CCOc1ccccc1/C=N/Nc1ccc(Cl)nn1	-0.2	0.4	45.7	-0.8	0.6	1.0*
CCOc1ccc(NC(=S)NC(=O)c2c(Cl)c(C)nn2C)c([N+](=O)[O-])c1	0.8	0.1	0.6	0.2	-1.9	-0.7
O=C(c1ccc2c(c1)OCO2)C1CCCN(Cc2cccn2-c2cccnc2)C1 (centres undefined)	-0.8	-1.2	49.5*	-2.3	0.5	-1.4
Cc1cccc(NC(=O)CN2CCOCC2)c1C	0.1	-0.5	-0.7	0.8	0.7	-1.6
CCOC(=O)/C=C(\C)Sc1cc(=O)oc2ccccc12	-2.3	-0.5	9.8	-3.8	-2.8	-1.5
COc1ccc(-c2ccc3oc(-c4ccsc4)cc3c2)cc1	-0.4	0.7	57.1*	-0.3	1.1	-0.8
COC(=O)[C@@H](Cc1c[nH]c2ccccc12)NC(=O)CCC(=O)c1ccc(F)cc1	-0.2	5.6*	7.2	-0.2	0.1	-0.4
Fc1ccc(CSc2nnc3ccccn23)c(Cl)c1	4.2*	4.5	-0.9	3.5	0.5	-0.8
CCCn1c(C)cc(C(=O)Cn2nnc3ccccc3c2=O)c1C	3.2	3.5	19.7	11.8*	1.0	0.2
COC(=O)[C@]12CCCCC=C1N(Cc1cccc3ccccc13)C(=O)[C@H](CC(=O)NCCc1ccccc1OC)C2	0.3	-0.6	x	1.4	x	-0.3
COc1ccc(CNc2cccnc2Cl)cc1	0.4	1.1	x	11.1*	x	0.0
Cc1ccc(-n2nc(C)c3c2OC(N)=C(C#N)C3c2ccco2)cc1 (centres undefined)	-0.1	4.3	63.0*	1.7	-0.8	-0.3
CCC(NC(=O)c1cc(COc2ccc(OC)cc2Cl)on1)c1ccncc1 (centres undefined)	-3.8	-0.5	5.8	1.7	-0.1	0.2
C=CCNC(=O)C1COc2ccccc2O1 (centres undefined)	-0.6	-0.1	-0.1	0.9	-0.6	-0.9
NNC(=O)c1csc(-c2ccccc2)n1	0.0	1.0	13.2	1.9	0.7	-1.6
Cc1cccc(-c2cc3nc4c(c(N5CCOCC5)n3n2)CCCC4)c1	4.5*	3.2	1.5	7.7	3.4	-0.5
CSCCC(N=C(NS(=O)(=O)c1ccc(C)cc1)c1ccccc1)C(=O)O (centres undefined)	0.0	1.7	-0.2	4.1	4.3*	-1.6
COc1ccccc1NC(=O)NC(=O)N(C(C)C)S(C)(=O)=O	-0.4	-1.1	59.9*	2.6	-0.3	-1.8
Cc1nc(NC(=S)NC(=O)COc2ccccc2Cl)ccc1Br	-0.6	-2.3	6.2	-3.2	-0.2	0.9*
O=C1c2ccccc2C(=O)N1CCc1ccccc1	0.3	6.2*	60.3*	7.2	3.5	0.9*
